Source: PubChem
Only some compounds are listed: those with a hit (about 4.8% of all), similar ones and a draw of the others.
SUMO Mot1 rescue = yeast Mot1-301 growth rescue at high temperature, primary screen, SUMOylation pathway inhibitor project, S. cerevisiae, ATP luminescence, 38.5C; S. cerevisiae Mot1-301 growth rescue; percent above DMSO median, 100 means doubled; growth rescue, % at 18.8 µM; 1% of 320,000 active; AID 2716, 2010;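 active = every valid replicate shows activation above 250% relative to neutral control wells; inactive = the rest, any valid replicate at or below 250%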;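 also: OY570 slx delta 5 strain wells were the positive control but not used for scaling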
HIF act = HIF pathway transcriptional activators, primary screen, cell-based, U2OS HRE-luciferase, luminescence. U2OS HRE-luciferase reporter; normalized: DMSO 0%, desferrioxamine 100%. activation, % at 7.5 µM (by protocol). 0.32% of 300,000 active. AID 1910, 2009;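 active = mean activation of at least 10% of the iron chelator positive control signal, with at least half of replicates also reaching 10%; inconclusive = mean and replicate majority disagree about reaching 10%; inactive = mean and most replicates under 10%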
ALR H2O2 inh = inhibitors of human ALR sulfhydryl oxidase, primary screen, biochemical, H2O2 detection, HRP-luminol luminescence, single point; inhibition, % (test concentration not listed); FAD-linked sulfhydryl oxidase ALR (Homo sapiens), P55789; AID 485317, 2010; 3.8% of 290,000 active; purified ALR, DTT oxidation;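 active = mean replicate inhibition above about 79%, with every replicate also reaching it, limit read from the data; inconclusive = only one of the two criteria met; inactive = mean below limit and not every replicate reaching it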
Target sequence (P55789 whole entry, looked up): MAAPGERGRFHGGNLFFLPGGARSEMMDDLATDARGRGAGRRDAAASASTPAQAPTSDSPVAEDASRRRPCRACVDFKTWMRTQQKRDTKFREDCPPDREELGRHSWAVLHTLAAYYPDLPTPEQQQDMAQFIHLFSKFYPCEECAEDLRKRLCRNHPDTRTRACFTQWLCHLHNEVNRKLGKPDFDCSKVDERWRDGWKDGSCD
AI-2 QS mod = Vibrio harveyi AI-2 quorum sensing modulators, primary screen, JMH597 strain, luminescence/OD600 ratio. 0.4% of 300,000 active. Vibrio harveyi JMH597 AI-2 luminescence/OD600 ratio, 9 h; hits give low values; strain lacks LuxN and CqsS sensors; 0 = neutral-control median. activity change, % at 7.5 µM; in the data active = activity change below about -75%, passing the limit was not always enough; inconclusive = no clear call, values can overlap the other calls;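 also: luminescence divided by OD600 gain over 9 h not by final OD600 alone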
JMH597 growth = Vibrio harveyi growth inhibition, confirmation, counter-screen for AI-2 quorum sensing project, JMH597 strain, OD600 absorbance; shares compounds with AI-2 QS mod; 9 h; lacks LuxN and CqsS sensors; growth inhibition, % at 7.5 µM; 1% of 750 active; AID 2726, 2010;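 active = every replicate shows growth inhibition above 50%; inconclusive = at least half, but not all, replicates pass that cutoff; inactive = fewer than half of replicates pass it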
BB721 const-QS lum = luminescence inhibition in constitutive-on V. harveyi, confirmation, counter-screen for LuxS inhibitor project, strain BB721, luminescence readout. shares compounds with AI-2 QS mod. Vibrio harveyi BB721 luminescence, 9 h. inhibition, % at 7.5 µM. 95% of 750 active;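 active = inhibition above about 80% in every replicate, not just on average, limit read from the data; inconclusive = at least half of replicates past the limit, but not all; inactive = fewer than half of replicates past the limit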
BB721 growth = growth inhibition of V. harveyi BB721, confirmation, cytotoxicity control for AI-2 quorum sensing inhibitors, strain BB721, absorbance OD600. shares compounds with AI-2 QS mod. 3% of 750 active. Vibrio harveyi BB721 growth, 9 h. AID 2728, 2010. growth inhibition, % at 7.5 µM;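 active = every replicate shows growth inhibition above 50%; inconclusive = at least half but not all replicates above 50% inhibition; inactive = under half of replicates above 50% inhibition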
AI-2 QS JMH597 = Vibrio harveyi AI-2 signaling luminescence modulation – JMH597 strain, confirmation. 97% of 750 active. shares compounds with AI-2 QS mod. Vibrio harveyi JMH597 AI-2 quorum sensing luminescence, 9 h; luxN and CqsS knockout, AI-2 only. inhibition, % at 7.5 µM;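 active = every replicate shows more than 75% inhibition of signal versus neutral control wells; inconclusive = half to three quarters of replicates exceed 75% inhibition; inactive = fewer than half of replicates exceed 75% inhibition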
Active calls of the source: *; ? = inconclusive; . = no result shown.

SMILES	SUMO Mot1 rescue	HIF act	ALR H2O2 inh	AI-2 QS mod	JMH597 growth	BB721 const-QS lum	BB721 growth	AI-2 QS JMH597
CCOC(=O)N1CCN(c2nc3ccc(C)cc3n3cnnc23)CC1	.	-2	.	3	.	.	.	.
CCc1ccc(NC(=O)CCc2ccc(CC)o2)cc1	1	0	24	?	20	73	-10	88*
O=C(O)CC1S/C(=N/N=C/c2ccc(-c3ccc(Cl)cc3[N+](=O)[O-])o2)NC1=O (configuration not stated)	-8	0	82*	36	.	.	.	.
O=C(NNc1cccc(Cl)n1)c1cccnc1Cl	-3	0	-6	10	.	.	.	.
Cc1ccc(NC(=O)CCC(=O)c2cccs2)c(O)c1	1	1	5	-82*	-11	93*	3	95*
O=C(CN1C(=O)c2ccccc2C1=O)Nc1cccc(Cl)c1	209	0	-4	-93*	11	99*	3	99*
CN1CC(=O)N(CC(=O)Nc2ccc(Cl)c(C(F)(F)F)c2)C1=O	3	0	-3	-96*	19	99*	13	99*
COc1ccc(S(=O)(=O)n2cccc2)cc1	0	0	-3	?	24	96*	-24	99*
CC(C)n1c(-c2ccco2)csc1=Nc1cccnc1	-2	0	92*	3	.	.	.	.
Cc1ccc(O)c(NC(=O)CSc2ccc(Cl)cc2)c1	-16	1	-5	-87*	12	93*	5	95*
CC(OC(=O)/C=C/c1ccco1)C(=O)NC1CCCCC1C (configuration not stated)	-6	.	0	.	.	.	.	.
OC(COCc1ccccc1)CN1CCCC1 (configuration not stated)	295	.	-1	29	.	.	.	.
Cc1ccc(S(=O)(=O)c2ccc(C)cc2)cc1	-1	0	-5	-92*	1	98*	-23	100*
O=C(Cn1nnc2ccccc2c1=O)Nc1ccc2c(c1)CCC2	-5	1	7	-94*	-15	99*	-29	99*
O=C(CSC1=NC(=O)C(Cc2ccccc2)C(=O)N1)Nc1ncccn1 (configuration not stated)	.	0	.	27	.	.	.	.
O=C(NC1CC2CCCC(C1)N2C(=O)Nc1ccccc1F)C1CC1 (configuration not stated)	-3	0	3	9	.	.	.	.
Cc1ccccc1NS(=O)(=O)c1ccc(C(=O)N2CCN(S(=O)(=O)c3ccccc3)CC2)cc1	55	0	-1	.	.	.	.	.
COc1cc(NC(=O)CSc2nnc(-c3ccncc3)o2)cc(OC)c1OC	1	-1	2	18	.	.	.	.
CC(c1nc2ccccc2n1Cc1ccccc1)N1CCCCC1 (configuration not stated)	-6	0	-9	7	.	.	.	.
O=C(CNC(=O)c1ccc(S(=O)(=O)N2CCCC2)cc1)N/N=C/c1ccccc1Cl	-13	-2	0	16	.	.	.	.
Nc1cccc(C(=O)Nc2cccc3ncccc23)c1	351	-8	-1	?	2	5	17	-3
CC1(c2ccc3c(c2)OCO3)NC(=O)N(CC(=O)NCCC2=CCCCC2)C1=O (configuration not stated)	0	0	-24	-87*	12	90*	22	95*
Cc1ccc(-c2nc(CS(=O)(=O)CC(=O)N3CCc4ccccc4C3)c(C)o2)cc1	-10	0	10	19	.	.	.	.
CCCCCc1ccc(OCCCC[n+]2ccccc2)c(CCCCC)c1	88	0	-18	3	.	.	.	.
O=C(CN1C(=O)c2ccccc2C1=O)Nc1cccc(S(=O)(=O)Nc2ccccc2Cl)c1	134	1	-3	-83*	35	90*	41	93*
SMILES	SUMO Mot1 rescue	HIF act	ALR H2O2 inh	AI-2 QS mod	JMH597 growth	BB721 const-QS lum	BB721 growth	AI-2 QS JMH597
CCn1c(SCc2ccccc2)nnc1-c1ccc(S(=O)(=O)N2CCCCC2)cc1	97	0	-58	?	42	89*	59	94*
Nc1nc(CN2CCN(C(=O)c3ccco3)CC2)nc(Nc2cccc(Cl)c2)n1	6	.	95*	15	.	.	.	.
CCCc1ccc(S(=O)(=O)N(C)S(=O)(=O)c2ccc(F)cc2)cc1	9	-1	2	?	45	46	26	99*
Cc1cccc(-n2c(O)c(C=Nc3cc(O)ccc3C)c3ccccc3c2=O)n1	-2	-1	.	21	.	.	.	.
COc1ccccc1CNC(=O)C1CCC(CNS(=O)(=O)c2ccc(F)cc2)CC1 (configuration not stated)	412	0	0	0	.	.	.	.
Cc1cccc(NC(=O)CCOc2ccccc2)c1	-5	2	98*	-84*	10	91*	-6	94*
Cc1cc(C(=O)NCC(=O)OC(C)C(=O)N2CCOCC2)ccc1[N+](=O)[O-] (configuration not stated)	130	.	24	.	.	.	.	.
Cc1cc(NC(=O)c2ccccc2C)ccc1NC(=O)c1ccccc1Cl	10	2	1	-4	.	.	.	.
Cn1c(C2CCCCC2)nc2ccccc21	-4	-2	-1	15	.	.	.	.
CCCC(=O)NC(=S)Nc1ccccc1F	170	1	0	-85*	21	92*	24	87*
Cc1cccc(-c2nnc(SCc3ccccc3)o2)c1	.	5	-8	-89*	43	96*	?	97*
C=CCn1c(SCC(=O)Nc2ccc3c(c2)OCCO3)nc2cc(C(=O)O)ccc2c1=O	-9	.	-3	.	.	.	.	.
Cc1nnc(N2C(=O)C(O)=C(C(=O)c3ccco3)C2c2ccc(F)cc2)s1 (configuration not stated)	442	.	71	22	.	.	.	.
CCc1ccc(CNc2ccc3c(c2)ncn3C)cc1	.	2	.	-91*	27	96*	8	98*
CCCCNCCOCCOc1ccc(F)cc1	304*	0	-31	17	.	.	.	.
